# An excerpt weighted towards active compounds, which were near 6.2% of everything screened.
# MARV entry inh = qHTS for inhibitors of binding or entry into cells for Marburg Virus | Marburg virus pseudotyped entry inhibition, cell reporter | hit rate 1.8% among 300,000 | Potency, µM (series often up to 37.8 µM), for inactives: at the top dose activity change, negative = inhibition, usual class: inhibitors | AID 540276, 2011; calls by dose curve; tested in HEK293 cells; note: potency is the fitted concentration of half-maximal effect
# LASV entry inh = qHTS for Inhibitors of binding or entry into cells for Lassa Virus; AID 540256, 2011; hit rate 1.2% among 300,000; Lassa virus pseudotype entry inhibition, cell reporter; Potency, µM (doses to about 37.9 µM), inactives show at the highest dose activity change, negative = inhibition, usual class: inhibitors; calls by dose curve; tested in HEK293 cells; note: potency is the fitted concentration of half-maximal effect; nearly all actives have a fitted effect of over 50% in size
# FMDV inh = High Throughput Screening for Foot and Mouth Disease Virus Antivirals. FMDV antiviral cell-based qHTS. Potency, µM (top dose mostly 57.9 µM), for the others: at the top dose activity change, negative = inhibition, actives largely listed as inhibitors. hit rate 1.2% among 410,000. AID 1159524, 2015; calls by dose curve; tested in HEK293T cells; note: read-out not given here; potency is the fitted concentration of half-maximal effect; nearly all actives have a fitted effect of over 45% in size
# HCMV antiviral = qHTS Assay for inhibitors of the human cytomegalovirus (HCMV); activity change, negative = inhibition, % at 57.5 µM; hit rate 4.5% among 410,000; HFF cells, HCMV-luciferase reporter, 72 h; stronger effect = lower value; in the data active = activity change below about -60%; inconclusive = no clear call, values can overlap the other calls; inactive = above about -39%
#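 Inhibition of viral replication was scored as loss of reporter luminescence in HFFs infected with HCMV-luciferase (MOI 1 PFU/cell) for 72 h; compounds tested at 2 doses, normalized to buffer and Salinomycin controls.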
# Numbers without * were called inactive; ? = inconclusive; . = no result shown; ! = repeats disagree; [ ] = another dose, or the depositor's remark. % is set by controls: 0 for no effect and ±100 for the full control effect.
SMILES,MARV entry inh,LASV entry inh,FMDV inh,HCMV antiviral
COc1cc2c3cc1Oc1cc(ccc1O)C[C@@H]1c4c(cc(OC)c(O)c4Oc4ccc(cc4)C[C@H]3N(C)CC2)CCN1C,1.8µM*,?,-26%,-10
Cc1ccccc1C1=NC(C)(CC(=O)Nc2ccc(F)cc2F)ON1C (stereo unspecified),.,.,.,-3
N#CC(C#N)c1ccnc2ccccc12,.,.,-29%,-78*
O=C(Nc1ccccc1N1CCN(C(=O)c2ccc(Cl)cc2)CC1)c1cccc([N+](=O)[O-])c1,?,2%[46.1 µM],-13%,-88*
Cc1[nH]c(-c2ccco2)nc1C(=O)O,9%,14%,6%,-111*
CC(C)n1cnc2c(NCc3ccccc3)cc(N[C@H](C)CO)cc21,.,.,8.9µM*,.
Cc1cc(NC(=O)CCn2c(=O)c3cccn3c3cccnc32)ccc1Br,.,24%[46.1 µM],-10%,-35
CCCNC(=O)/C=C/c1ccc(S(=O)(=O)Nc2ccccc2OC)cc1,?,5µM*,-16%,-37
COc1ccc(CCNC(=O)c2ccc(-c3ccc([N+](=O)[O-])cc3)o2)cc1OC,?,?,18µM*,-69*
Cc1cccc(C2(c3cccc(C)c3)CC2C(=O)Nc2ccc([N+](=O)[O-])cc2O)c1 (stereo unspecified),13µM*,?,?,-104*
O=C(CCCn1c(=O)c2sccc2n(Cc2ccc(Cl)cc2)c1=O)NCc1ccc2c(c1)OCO2,3%[46.1 µM],23%[46.1 µM],0%,?
COc1ccc(-n2nc(C#N)c(Cl)cc2=O)cc1,3.2µM*,?,22µM*,-101*
O=C(Nc1ccccc1SCC1CSc2nc3ccccc3c(=O)n21)c1ccccc1Cl (stereo unspecified),?,?,-2%,?
Oc1ccc(-c2cn3ccccc3n2)cc1,.,.,10%,72
O=C1c2cccc3c([N+](=O)[O-])ccc(c23)C(=O)N1c1ccccn1,10µM*,?,?,-103*
CCCCCCCOC(=O)C1=C(C)Nc2ncnn2C1c1cccs1 (stereo unspecified),?,13µM*,?,-17
O=C(COc1ccccc1)NCC(=O)Nc1ccc(S(=O)(=O)NCc2ccco2)cc1,4%,-8%,-17%,-103*
Cc1nc2c(OCCC3CCCCC3)cccn2c1N(C)C(=O)CCC1CCCC1,.,.,-28%,34
CCC1CN2CCc3cc(OC)c(OC)cc3C2CC1CC1c2cc(OC)c(OC)cc2CCN1C(=O)C(Cc1c[nH]c2ccccc12)NC(=O)OC(C)(C)C (stereo unspecified),?,?,-18%,?
CC(Cc1cccs1)NC(=S)Nc1ccc(Cl)c(Cl)c1 (stereo unspecified),-6%,-10%,38%,?
Cc1cc(Oc2nc3ccccn3c(=O)c2/C=C(\C#N)C(=O)NC2CCS(=O)(=O)C2)ccc1Cl (stereo unspecified),?,?,?,-66*
COc1ccc(CN2Cc3ccccc3OC(c3ccccc3OC)C2)c(O)c1 (stereo unspecified),.,.,-14%,.
CN(C)CCNC(=O)C(=O)c1c(-c2ccccc2)cc2ccccn12,-5%[46.1 µM],3%,-6%,-40
CC(C)(C)c1ccc(O[C@@H]2[C@H](O)CO[C@@H]2C=CC#Cc2ccccc2)cc1,-9%[14.2 µM],.,.,.
COc1cc(C)c(Cl)cc1S(=O)(=O)NCc1ccncc1,1%,.,.,.
SMILES,MARV entry inh,LASV entry inh,FMDV inh,HCMV antiviral
C=CCn1c(SCC(=O)NCC)nnc1-c1cc2c(s1)CCC(CC)C2 (stereo unspecified),0%,0%,-3%,-68*
CCOC(=O)c1ccc(NC(=O)Nc2ccc(Cl)cn2)cc1,12%[46.1 µM],-2%,-15%,-2
Cc1ccccc1NC(=O)CCC(=O)N1CC(C)Sc2ccccc21 (stereo unspecified),.,20%[46.1 µM],8%,?
Cc1ccc(Nc2nc(-c3cccnc3)nc3ccccc23)cc1,4µM*,?,-19%,-69*
O=C(CCCN1C(=O)/C(=C/c2cccc(Br)c2)SC1=S)Nc1cccnc1,?,?,-2%,-99*
Cn1cc(Br)c(C(=O)Nc2ccc3c(C(F)(F)F)cc(=O)oc3c2)n1,.,.,-10%,-5
COc1ccc(-c2ccc(C(=O)NCc3ccc(C(F)(F)F)cc3)c3occc23)c(C)c1,.,.,-8%,?
C/C(=N\Nc1cc(-c2ccccc2)nc(-c2ccccc2)n1)c1ccc(O)c(C)c1,?,11%,5%,-64*
CCc1nn2c(=O)c(F)c(N3CCNCC3)nc2s1,.,.,-17%,-105*
COc1cccc(NC(=O)CSC2=C(C#N)[C@H](c3ccco3)C3=C(CCCC3=O)N2)c1,-7%,.,.,.
Cc1ccc(CNC(=O)c2c(Nc3ccccc3C)sc(C(=O)c3ccc(F)cc3)c2N)cc1,.,?,-13%,-75*
CCn1c(=O)c2sccc2n2c(CCC(=O)NCc3ccc(Cl)cc3)nnc12,13%[46.1 µM],10%[46.1 µM],?,-15
